# Results from PMC7862700, “An all-to-all approach to the identification of sequence-specific readers for epigenetic DNA modifications on cytosine”.
# Legend:
# Assay in all cases: DAPPL (digital affinity profiling via proximity ligation, sequencing); 10 mM Tris-HCl pH 7.5, 50 mM NaCl, 1 mM DTT, 4% glycerol, room temperature, 30 min; GST-TFs on glutathione beads, 16-mer random dsDNA library, 0.1% formaldehyde crosslink after washing; high values mean tight binding
# [1] = biological target: T1, FLI1 (Homo sapiens, UniProt Q01543 1-452); details: protein: recombinant; tags: N-terminal GST; dsDNA, one strand shown
# T1 sequence: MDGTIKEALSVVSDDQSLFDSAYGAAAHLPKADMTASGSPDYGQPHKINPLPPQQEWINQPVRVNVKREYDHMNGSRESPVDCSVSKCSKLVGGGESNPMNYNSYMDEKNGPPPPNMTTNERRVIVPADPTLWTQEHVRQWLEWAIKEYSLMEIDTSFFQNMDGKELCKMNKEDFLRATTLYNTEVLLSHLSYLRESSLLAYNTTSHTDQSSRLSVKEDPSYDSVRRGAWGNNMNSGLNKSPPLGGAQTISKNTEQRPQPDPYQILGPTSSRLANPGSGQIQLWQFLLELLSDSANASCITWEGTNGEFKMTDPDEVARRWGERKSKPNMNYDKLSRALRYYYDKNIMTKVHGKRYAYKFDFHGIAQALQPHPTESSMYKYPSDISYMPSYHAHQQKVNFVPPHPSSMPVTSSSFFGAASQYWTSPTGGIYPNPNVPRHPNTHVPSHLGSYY
# How it was run: (§1)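 Binding signal is given per hexamer as its read frequency for a factor divided by its frequency in the tag-only sample. GST-fused human transcription factors were expressed in yeast, captured on glutathione beads, barcoded with DNA and pooled with that sample, then incubated with 200 nmole of a 16-mer random double-stranded DNA library in Tris/NaCl/DTT/glycerol buffer for 30 min at room temperature. The pools were then washed, crosslinked, proximity-ligated, amplified by PCR and sequenced on an Illumina NextSeq500.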
# [2] = biological target: T2, ELK1 (Homo sapiens, UniProt P19419 1-428); details: protein: recombinant; tags: N-terminal GST; dsDNA, one strand shown
# T2 sequence: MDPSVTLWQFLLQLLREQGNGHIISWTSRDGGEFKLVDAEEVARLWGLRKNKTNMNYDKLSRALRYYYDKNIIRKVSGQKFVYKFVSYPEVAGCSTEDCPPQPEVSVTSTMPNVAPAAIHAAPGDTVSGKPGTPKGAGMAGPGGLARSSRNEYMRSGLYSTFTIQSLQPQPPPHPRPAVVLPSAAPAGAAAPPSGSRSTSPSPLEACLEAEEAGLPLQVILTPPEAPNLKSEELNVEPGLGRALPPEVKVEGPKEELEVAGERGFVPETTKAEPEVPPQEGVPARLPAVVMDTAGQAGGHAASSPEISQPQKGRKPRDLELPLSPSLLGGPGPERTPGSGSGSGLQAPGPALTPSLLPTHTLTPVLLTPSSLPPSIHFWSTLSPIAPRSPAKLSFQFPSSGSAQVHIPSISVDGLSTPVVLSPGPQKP
# How it was run: as §1
# [3] = biological target: T3, GABPA (Homo sapiens, UniProt Q06546 1-454); details: protein: recombinant; tags: N-terminal GST; dsDNA, one strand shown
# T3 sequence: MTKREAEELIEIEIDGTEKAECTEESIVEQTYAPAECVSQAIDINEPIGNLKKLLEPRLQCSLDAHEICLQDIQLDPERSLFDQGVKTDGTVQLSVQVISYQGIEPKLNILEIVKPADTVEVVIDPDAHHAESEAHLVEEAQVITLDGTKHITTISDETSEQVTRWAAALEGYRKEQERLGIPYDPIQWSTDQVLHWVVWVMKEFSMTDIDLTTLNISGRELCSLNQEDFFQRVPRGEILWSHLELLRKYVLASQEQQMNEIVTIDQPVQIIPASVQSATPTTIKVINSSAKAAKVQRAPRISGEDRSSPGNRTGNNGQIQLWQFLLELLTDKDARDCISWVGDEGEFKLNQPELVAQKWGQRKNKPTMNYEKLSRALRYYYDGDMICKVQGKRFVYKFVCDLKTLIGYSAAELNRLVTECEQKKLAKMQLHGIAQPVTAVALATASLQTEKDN
# How it was run: as §1
# [4] = biological target: T4, ERG (Homo sapiens, UniProt P11308 1-479); details: protein: recombinant; tags: N-terminal GST; dsDNA, one strand shown
# T4 sequence: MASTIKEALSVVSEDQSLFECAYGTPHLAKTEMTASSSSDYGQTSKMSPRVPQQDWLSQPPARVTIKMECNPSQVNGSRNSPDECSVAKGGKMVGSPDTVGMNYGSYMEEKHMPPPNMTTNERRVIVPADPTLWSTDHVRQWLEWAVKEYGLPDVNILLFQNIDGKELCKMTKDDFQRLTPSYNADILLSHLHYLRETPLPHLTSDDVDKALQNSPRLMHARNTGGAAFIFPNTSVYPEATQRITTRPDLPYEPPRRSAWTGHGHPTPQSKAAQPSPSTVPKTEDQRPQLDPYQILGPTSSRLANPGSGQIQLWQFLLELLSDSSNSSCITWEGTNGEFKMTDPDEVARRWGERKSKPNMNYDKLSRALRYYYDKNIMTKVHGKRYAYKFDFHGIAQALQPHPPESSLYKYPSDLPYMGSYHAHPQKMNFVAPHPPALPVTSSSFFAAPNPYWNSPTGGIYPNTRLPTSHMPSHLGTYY
# How it was run: as §1
# [5] = biological target: ELF1 (Homo sapiens, UniProt P32519 1-619); details: protein: recombinant; tags: N-terminal GST; dsDNA, one strand shown
# Chain of ELF1 (P32519 whole entry): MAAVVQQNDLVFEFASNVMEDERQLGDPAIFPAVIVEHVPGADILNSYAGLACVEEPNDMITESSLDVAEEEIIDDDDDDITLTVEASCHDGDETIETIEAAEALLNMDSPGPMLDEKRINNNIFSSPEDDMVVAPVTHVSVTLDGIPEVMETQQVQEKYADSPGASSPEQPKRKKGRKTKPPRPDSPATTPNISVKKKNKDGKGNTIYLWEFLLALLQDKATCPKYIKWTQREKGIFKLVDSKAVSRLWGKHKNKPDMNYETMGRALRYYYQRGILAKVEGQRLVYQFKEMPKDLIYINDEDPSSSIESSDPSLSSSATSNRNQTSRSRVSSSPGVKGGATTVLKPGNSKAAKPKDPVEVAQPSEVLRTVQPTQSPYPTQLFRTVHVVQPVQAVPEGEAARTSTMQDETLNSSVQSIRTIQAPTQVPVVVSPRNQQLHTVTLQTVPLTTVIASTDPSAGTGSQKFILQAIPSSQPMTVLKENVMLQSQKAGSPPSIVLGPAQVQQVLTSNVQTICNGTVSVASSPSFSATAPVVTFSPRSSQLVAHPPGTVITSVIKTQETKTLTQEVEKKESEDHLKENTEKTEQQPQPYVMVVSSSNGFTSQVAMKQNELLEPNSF
# How it was run: as §1
# [6] = biological target: T5, EHF (Homo sapiens, UniProt Q9NZC4 1-300); details: protein: recombinant; tags: N-terminal GST; dsDNA, one strand shown
# T5 sequence: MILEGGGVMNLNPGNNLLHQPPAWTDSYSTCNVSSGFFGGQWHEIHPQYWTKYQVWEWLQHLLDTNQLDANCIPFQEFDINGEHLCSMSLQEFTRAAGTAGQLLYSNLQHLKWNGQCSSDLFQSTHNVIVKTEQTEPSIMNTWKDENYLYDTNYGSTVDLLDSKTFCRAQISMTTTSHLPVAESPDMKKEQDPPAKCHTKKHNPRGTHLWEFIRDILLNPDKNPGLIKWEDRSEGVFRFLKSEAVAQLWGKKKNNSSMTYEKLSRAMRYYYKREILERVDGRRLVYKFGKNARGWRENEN
# How it was run: as §1
# [7] = biological target: SPI1 (Homo sapiens, UniProt P17947 1-270); details: protein: recombinant; tags: N-terminal GST; dsDNA, one strand shown
# How it was run: as §1
# [8] = biological target: SPIB (Homo sapiens, UniProt Q01892 1-262); details: protein: recombinant; tags: N-terminal GST; dsDNA, one strand shown
# Chain of SPIB (Q01892 whole entry): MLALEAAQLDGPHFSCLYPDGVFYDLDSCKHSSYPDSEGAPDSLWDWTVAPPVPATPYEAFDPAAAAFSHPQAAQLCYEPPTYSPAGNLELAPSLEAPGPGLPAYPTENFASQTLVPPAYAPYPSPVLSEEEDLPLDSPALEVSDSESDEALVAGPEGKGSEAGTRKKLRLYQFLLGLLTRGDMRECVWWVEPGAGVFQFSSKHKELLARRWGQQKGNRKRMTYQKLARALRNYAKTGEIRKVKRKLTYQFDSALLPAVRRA
# How it was run: as §1
# [9] = biological target: T6, ELK3 (Homo sapiens, UniProt P41970 1-407); details: protein: recombinant; tags: N-terminal GST; dsDNA, one strand shown
# T6 sequence: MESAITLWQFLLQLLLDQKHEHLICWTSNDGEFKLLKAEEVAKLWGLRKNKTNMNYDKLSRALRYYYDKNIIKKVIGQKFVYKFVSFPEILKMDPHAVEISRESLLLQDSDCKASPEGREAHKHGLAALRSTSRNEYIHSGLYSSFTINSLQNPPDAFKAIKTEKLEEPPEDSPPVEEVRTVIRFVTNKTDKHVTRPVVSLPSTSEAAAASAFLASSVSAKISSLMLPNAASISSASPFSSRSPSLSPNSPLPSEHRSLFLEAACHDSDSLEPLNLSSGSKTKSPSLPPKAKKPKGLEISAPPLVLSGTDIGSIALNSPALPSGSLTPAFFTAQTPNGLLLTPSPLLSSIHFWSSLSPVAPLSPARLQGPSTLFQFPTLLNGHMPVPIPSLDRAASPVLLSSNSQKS
# How it was run: as §1
# [10] = biological target: T7, FEV (Homo sapiens, UniProt Q99581 1-238); details: protein: recombinant; tags: N-terminal GST; dsDNA, one strand shown
# T7 sequence: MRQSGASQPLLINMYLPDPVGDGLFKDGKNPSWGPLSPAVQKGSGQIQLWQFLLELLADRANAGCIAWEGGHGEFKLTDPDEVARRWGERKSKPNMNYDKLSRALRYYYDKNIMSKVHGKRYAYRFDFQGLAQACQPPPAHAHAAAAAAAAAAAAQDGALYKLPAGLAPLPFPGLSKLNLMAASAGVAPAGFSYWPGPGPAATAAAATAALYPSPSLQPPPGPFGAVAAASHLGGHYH
# How it was run: as §1
# [11] = biological target: ETV5 (Homo sapiens, UniProt P41161 1-510); details: protein: recombinant; tags: N-terminal GST; dsDNA, one strand shown
# Chain of ETV5 (P41161 whole entry): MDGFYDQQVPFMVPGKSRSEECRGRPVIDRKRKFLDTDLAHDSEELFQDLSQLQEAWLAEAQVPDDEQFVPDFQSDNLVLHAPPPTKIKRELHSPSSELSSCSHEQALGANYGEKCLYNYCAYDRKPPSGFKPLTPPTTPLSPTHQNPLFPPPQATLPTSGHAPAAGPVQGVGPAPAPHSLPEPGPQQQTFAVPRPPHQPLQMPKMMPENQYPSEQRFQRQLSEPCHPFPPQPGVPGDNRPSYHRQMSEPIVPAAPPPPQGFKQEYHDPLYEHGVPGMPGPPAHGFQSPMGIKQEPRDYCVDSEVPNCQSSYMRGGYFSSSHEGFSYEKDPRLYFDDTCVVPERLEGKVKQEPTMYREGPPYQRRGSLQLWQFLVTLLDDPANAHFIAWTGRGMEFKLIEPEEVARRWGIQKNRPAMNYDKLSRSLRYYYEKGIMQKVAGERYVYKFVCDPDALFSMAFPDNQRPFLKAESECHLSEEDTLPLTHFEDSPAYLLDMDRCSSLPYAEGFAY
# How it was run: as §1
# [12] = biological target: HSF1 (Homo sapiens, UniProt Q00613 1-529); details: protein: recombinant; tags: N-terminal GST; chain copies: 3; dsDNA, one strand shown
# Chain of HSF1 (Q00613 whole entry): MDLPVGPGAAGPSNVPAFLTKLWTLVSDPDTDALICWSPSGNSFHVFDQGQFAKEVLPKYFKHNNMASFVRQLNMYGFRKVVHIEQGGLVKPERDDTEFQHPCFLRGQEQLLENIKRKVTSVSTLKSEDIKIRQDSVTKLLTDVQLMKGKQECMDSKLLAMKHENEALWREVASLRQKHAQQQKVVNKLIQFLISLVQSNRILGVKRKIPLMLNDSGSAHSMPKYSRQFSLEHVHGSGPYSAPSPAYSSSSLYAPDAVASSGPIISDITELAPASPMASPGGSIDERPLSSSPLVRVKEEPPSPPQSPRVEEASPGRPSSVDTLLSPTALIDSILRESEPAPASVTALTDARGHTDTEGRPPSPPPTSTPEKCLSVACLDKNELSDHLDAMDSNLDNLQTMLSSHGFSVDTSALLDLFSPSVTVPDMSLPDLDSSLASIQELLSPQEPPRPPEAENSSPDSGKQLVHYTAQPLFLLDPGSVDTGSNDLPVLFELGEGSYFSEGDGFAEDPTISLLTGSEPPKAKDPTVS
# How it was run: as §1
# [13] = biological target: T8, SPIC (Homo sapiens, UniProt Q8N5J4 1-248); details: protein: recombinant; tags: N-terminal GST; dsDNA, one strand shown
# T8 sequence: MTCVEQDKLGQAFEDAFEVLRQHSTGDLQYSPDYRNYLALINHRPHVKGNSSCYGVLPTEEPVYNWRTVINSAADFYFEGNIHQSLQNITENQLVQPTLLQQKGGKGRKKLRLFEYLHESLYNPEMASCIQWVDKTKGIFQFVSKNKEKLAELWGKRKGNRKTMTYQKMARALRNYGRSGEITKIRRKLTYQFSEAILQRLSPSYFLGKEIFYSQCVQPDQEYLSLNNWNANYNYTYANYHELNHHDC
# How it was run: as §1
# [14] = biological target: ELF4 (Homo sapiens, UniProt Q99607 1-663); details: protein: recombinant; tags: N-terminal GST; dsDNA, one strand shown
# Chain of ELF4 (Q99607 whole entry): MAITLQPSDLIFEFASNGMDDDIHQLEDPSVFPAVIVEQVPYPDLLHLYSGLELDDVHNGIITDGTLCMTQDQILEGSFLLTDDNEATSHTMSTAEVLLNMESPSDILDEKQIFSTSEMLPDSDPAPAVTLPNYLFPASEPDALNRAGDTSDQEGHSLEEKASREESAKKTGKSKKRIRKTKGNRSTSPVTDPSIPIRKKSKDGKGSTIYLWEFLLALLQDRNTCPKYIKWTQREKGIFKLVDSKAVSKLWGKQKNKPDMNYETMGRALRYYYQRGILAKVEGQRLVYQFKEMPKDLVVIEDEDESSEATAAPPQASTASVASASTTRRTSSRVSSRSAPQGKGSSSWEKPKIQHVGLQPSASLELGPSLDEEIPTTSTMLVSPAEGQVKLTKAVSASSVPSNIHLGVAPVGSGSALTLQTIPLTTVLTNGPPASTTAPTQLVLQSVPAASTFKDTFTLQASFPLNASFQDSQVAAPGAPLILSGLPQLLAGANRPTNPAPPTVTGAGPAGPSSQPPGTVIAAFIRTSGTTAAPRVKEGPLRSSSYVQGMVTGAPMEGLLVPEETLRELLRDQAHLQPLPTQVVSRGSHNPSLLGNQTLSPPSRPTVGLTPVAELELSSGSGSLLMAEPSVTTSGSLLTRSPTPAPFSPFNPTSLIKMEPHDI
# How it was run: as §1
# [15] = biological target: T9, ELK4 (Homo sapiens, UniProt P28324-2 1-405); details: protein: recombinant; tags: N-terminal GST; dsDNA, one strand shown
# T9 sequence: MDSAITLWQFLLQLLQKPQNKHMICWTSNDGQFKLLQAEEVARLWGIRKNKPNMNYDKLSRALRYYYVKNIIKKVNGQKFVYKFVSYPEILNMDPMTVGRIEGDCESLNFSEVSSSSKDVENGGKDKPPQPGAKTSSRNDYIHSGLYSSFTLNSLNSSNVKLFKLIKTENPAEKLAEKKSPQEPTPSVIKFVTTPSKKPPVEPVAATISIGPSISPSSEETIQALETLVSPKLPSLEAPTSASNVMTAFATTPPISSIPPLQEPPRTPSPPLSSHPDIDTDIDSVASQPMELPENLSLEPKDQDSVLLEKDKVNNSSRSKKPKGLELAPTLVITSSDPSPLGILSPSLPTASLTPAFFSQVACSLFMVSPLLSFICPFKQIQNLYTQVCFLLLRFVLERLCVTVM
# How it was run: as §1
# [16] = biological target: T10, ETV2 (Homo sapiens, UniProt O00321 1-342); details: protein: recombinant; tags: N-terminal GST; dsDNA, one strand shown
# T10 sequence: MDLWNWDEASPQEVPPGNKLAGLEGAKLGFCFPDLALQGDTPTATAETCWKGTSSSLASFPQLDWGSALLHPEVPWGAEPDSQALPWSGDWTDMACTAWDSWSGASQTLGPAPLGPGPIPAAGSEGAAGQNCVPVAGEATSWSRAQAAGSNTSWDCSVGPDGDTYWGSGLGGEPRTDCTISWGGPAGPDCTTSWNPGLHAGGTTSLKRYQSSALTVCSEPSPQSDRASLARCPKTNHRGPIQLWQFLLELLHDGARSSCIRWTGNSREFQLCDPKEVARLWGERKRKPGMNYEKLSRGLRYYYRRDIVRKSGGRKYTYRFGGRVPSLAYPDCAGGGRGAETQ
# How it was run: as §1
# [17] = biological target: T11, ELF3 (Homo sapiens, UniProt P78545 1-371); details: protein: recombinant; tags: N-terminal GST; dsDNA, one strand shown
# T11 sequence: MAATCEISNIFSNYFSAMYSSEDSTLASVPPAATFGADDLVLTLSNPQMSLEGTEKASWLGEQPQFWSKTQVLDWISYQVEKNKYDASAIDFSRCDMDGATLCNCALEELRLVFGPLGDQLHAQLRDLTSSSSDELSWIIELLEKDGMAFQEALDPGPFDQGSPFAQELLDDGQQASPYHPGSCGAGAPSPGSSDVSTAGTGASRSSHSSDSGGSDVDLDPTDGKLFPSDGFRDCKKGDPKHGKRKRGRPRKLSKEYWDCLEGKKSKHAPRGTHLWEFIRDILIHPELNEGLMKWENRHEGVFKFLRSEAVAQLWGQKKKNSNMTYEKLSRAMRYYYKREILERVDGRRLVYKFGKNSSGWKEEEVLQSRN
# How it was run: as §1
# [18] = biological target: CRX (Homo sapiens, UniProt O43186 1-299); details: protein: recombinant; tags: N-terminal GST; dsDNA, one strand shown
# Chain of CRX (O43186 whole entry): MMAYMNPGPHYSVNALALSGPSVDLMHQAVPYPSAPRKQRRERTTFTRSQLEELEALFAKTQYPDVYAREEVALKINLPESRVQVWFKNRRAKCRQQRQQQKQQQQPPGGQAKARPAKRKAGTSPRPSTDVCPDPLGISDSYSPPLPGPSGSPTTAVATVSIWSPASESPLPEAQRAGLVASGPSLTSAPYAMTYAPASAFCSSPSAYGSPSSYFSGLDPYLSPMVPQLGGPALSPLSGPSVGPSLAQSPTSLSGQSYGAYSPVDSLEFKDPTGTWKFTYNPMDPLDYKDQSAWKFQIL
# How it was run: as §1
# [19] = biological target: ETV1 (Homo sapiens, UniProt P50549 1-477); details: protein: recombinant; tags: N-terminal GST; dsDNA, one strand shown
# Chain of ETV1 (P50549 whole entry): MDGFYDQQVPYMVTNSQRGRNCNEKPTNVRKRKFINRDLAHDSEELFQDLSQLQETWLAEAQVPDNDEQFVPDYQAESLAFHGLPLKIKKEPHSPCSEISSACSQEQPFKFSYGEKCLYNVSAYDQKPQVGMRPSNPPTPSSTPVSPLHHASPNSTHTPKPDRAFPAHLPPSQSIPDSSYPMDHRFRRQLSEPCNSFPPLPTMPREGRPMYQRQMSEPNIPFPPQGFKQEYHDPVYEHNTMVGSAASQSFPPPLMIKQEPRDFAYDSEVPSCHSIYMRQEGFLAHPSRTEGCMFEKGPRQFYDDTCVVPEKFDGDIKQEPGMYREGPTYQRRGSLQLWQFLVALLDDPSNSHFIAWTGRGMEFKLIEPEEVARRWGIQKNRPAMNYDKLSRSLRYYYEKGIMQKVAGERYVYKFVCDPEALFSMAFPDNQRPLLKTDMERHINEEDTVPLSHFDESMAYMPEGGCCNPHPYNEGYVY
# How it was run: as §1
sequence,measurement,setting,value
TTTTCT,binding signal,[1],"1.31 fold enrichment (6-mer frequency, TF over GST control)"
same,binding signal,[2],"1.29 fold enrichment (6-mer frequency, TF over GST control)"
same,binding signal,[3],"1.27 fold enrichment (6-mer frequency, TF over GST control)"
same,binding signal,[4],"1.34 fold enrichment (6-mer frequency, TF over GST control)"
same,binding signal,[5],"1.29 fold enrichment (6-mer frequency, TF over GST control)"
same,binding signal,[6],"1.46 fold enrichment (6-mer frequency, TF over GST control)"
same,binding signal,[7],"1.45 fold enrichment (6-mer frequency, TF over GST control)"
same,binding signal,[8],"1.18 fold enrichment (6-mer frequency, TF over GST control)"
same,binding signal,[9],"1.31 fold enrichment (6-mer frequency, TF over GST control)"
same,binding signal,[10],"1.26 fold enrichment (6-mer frequency, TF over GST control)"
same,binding signal,[11],"1.28 fold enrichment (6-mer frequency, TF over GST control)"
same,binding signal,[12],"2.46 fold enrichment (6-mer frequency, TF over GST control)"
same,binding signal,[13],"1.15 fold enrichment (6-mer frequency, TF over GST control)"
same,binding signal,[14],"1.46 fold enrichment (6-mer frequency, TF over GST control)"
same,binding signal,[15],"1.32 fold enrichment (6-mer frequency, TF over GST control)"
same,binding signal,[16],"1.48 fold enrichment (6-mer frequency, TF over GST control)"
same,binding signal,[17],"1.35 fold enrichment (6-mer frequency, TF over GST control)"
same,binding signal,[18],"1.61 fold enrichment (6-mer frequency, TF over GST control)"
same,binding signal,[19],"1.21 fold enrichment (6-mer frequency, TF over GST control)"
